# Screens (PubChem)
# DT40 TDP1 no CPT = qHTS for Inhibitors of human tyrosyl-DNA phosphodiesterase 1 (TDP1): qHTS in cells in absence of CPT | 420,000 compounds, 15% hits | AID 686978, 2013 | Potency, µM (series often up to 46.2 µM), usual class: inhibitors | DT40 Tdp1-/- hTDP1 cells, no CPT, ATP luminescence, 48 h; further: nearly all actives have a fitted effect of over 55% in size
#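 A cellular qHTS used chicken DT40 cells lacking endogenous Tdp1 but carrying stably transfected human TDP1. Compounds were applied without camptothecin, and cell growth kinetics were judged by ATP-dependent luminescence after ≥48 hr.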
# HT1080 IDH1KD tx = qHTS for induction of synthetic lethality in tumor cells producing 2HG: qHTS for the HT-1080-IDH1KD cell line; HT-1080 IDH1 knockdown viability, ATP luminescence, 48 h; Potency, µM (doses to about 46.1 µM), most hits filed as cytotoxic; 360,000 compounds, 2% hits; AID 686971, 2013
#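 Cytotoxicity counter-line: IDH1KD HT-1080, 48 h, CellTiter-Glo. Curves classed by r2, magnitude and activity.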
# KB-3-1 tox = qHTS assay for MDR1-selective chemotherapeutics: Primary screen using the parental adenocarcinoma cell KB-3-1 | AID 1347075, 2019 | 400,000 compounds, 1.4% hits | KB-3-1 viability, CellTiter-Glo ATP luminescence, 72 h | Potency, µM (titrated, usually from 46.1 µM), hits mostly cytotoxic; further: nearly all actives have a fitted effect of over 60% in size
#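 KB-3-1 parental drug-naive adenocarcinoma cells in DMEM/10% FBS, incubated 72 h at 37 C with pin-transferred compounds across a concentration series. Viability by CellTiter-Glo luminescence; concentration-response curves fitted after normalization.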
# KB-V1 cytotox = qHTS assay for MDR1-selective chemotherapeutics: Primary screen using the drug-selected MDR subline cells KB-V1; KB-V1 MDR cells viability, CellTiter-Glo, 72 h; Potency, µM (titrated, usually from 46.1 µM), actives largely listed as cytotoxic; 400,000 compounds, 3.4% hits; AID 1347076, 2019; further: nearly all actives have a fitted effect of over 60% in size
#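 Cells of the MDR subline KB-V1 are plated, dosed with compound at multiple concentrations, and incubated 72 h at 37 degrees C; CellTiter-Glo is then added and luminescence read after 10 min.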
# HT1080NT lethal = qHTS for induction of synthetic lethality in tumor cells producing 2HG: qHTS for the HT-1080-NT fibrosarcoma cell line | 360,000 compounds, 1.6% hits | AID 686970, 2013 | Potency, µM (doses to about 46.1 µM), most hits filed as cytotoxic | HT-1080-NT fibrosarcoma viability, CellTiter-Glo ATP luminescence, 48 h;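 further: NT is the 2HG producing partner of a matched IDH1 knockdown line; nearly all actives have a fitted effect of over 55% in size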
#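 750 cells/well, RPMI + 5% FBS; 2 h settle, compound pin-transfer, 48 h at 37 degrees C. CellTiter-Glo 10 min RT, luminescence. Normalized to DMSO and media-only wells.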
# DT40 TDP1 CPT = qHTS for Inhibitors of human tyrosyl-DNA phosphodiesterase 1 (TDP1): qHTS in cells in presence of CPT. Potency, µM (doses to about 46.2 µM), actives largely listed as inhibitors. AID 686979, 2013. 420,000 compounds, 12% hits. chicken DT40 Tdp1-/-;hTDP1 cells + 20 nM CPT, ATP luminescence, 48 h; further: nearly all actives have a fitted effect of over 55% in size
#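 Chicken DT40 Tdp1-/- cells complemented with human TDP1, 400 cells/well, exposed to compounds plus 20 nM camptothecin for at least 48 h at 37 C; viability read as ATP content by CellTiter-Glo luminescence.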
# Numbers stand for hits; 0 = inactive; ? = inconclusive; - = no result given; ! = a repeat was not active; [ ] = remark or other dose. In the library only some 19% were active in any assay of this set; here they are far more common. The call rests on the fitted dose curve; in most records, active means well fitted curve in the direction sought with a large enough effect; inconclusive means small, poorly fitted or top-dose-only effect, or another doubt; inactive means no such curve, though single readings can be large; an effect the other way counts as inactive or inconclusive.
SMILES,DT40 TDP1 no CPT,HT1080 IDH1KD tx,KB-3-1 tox,KB-V1 cytotox,HT1080NT lethal,DT40 TDP1 CPT
CSc1ncc(Cl)c(C(=O)Nc2c(C(=O)c3ccc(C)cc3)oc3ccccc23)n1,0,-,0,0,-,0
COc1cc(NC(=O)C23CC4CC(C2)CC(n2cnc([N+](=O)[O-])n2)(C4)C3)cc(OC)c1,?,0,?,21µM,0,?
O=C(Nc1ccc(NC(=O)c2cccnc2)cc1)c1ccccc1,0,0,0,0,0,0
Cc1ccsc1CN(C)c1ncnc2ccc(-c3ccc4c(c3)OCO4)cc12,-,-,?,0,-,-
CN1C2C=CC(=O)C1C1C(=O)N(c3ccccc3)C(=O)C12 (configuration not stated),18.4µM,?,?,?,?,18.4µM
O=C(NCC(F)(F)F)c1ccc(S(=O)(=O)Nc2ccccc2N2CCCC2)cc1,0,0,0,0,0,0
CCCCn1c(SCc2c(C)noc2C)nc2cc(S(N)(=O)=O)ccc21,?,0,?,0,0,13µM
CC1(C)CC(C(=O)Nc2ccccc2)C(=O)O1 (configuration not stated),0,0,0,0,0,0
c1ccc(CNc2nc(N3CCN(Cc4ccccc4)CC3)nc3ccccc23)cc1,16.4µM,20.6µM,?,23.1µM,?,?
Cc1cccc(-c2cc3nc(C)c(C)c(NCCCn4ccnc4)n3n2)c1,15µM,?,?,?,?,?
N[C@@H](Cc1ccccc1)C(=O)N1CCC(C(=O)N[C@@H](CCC(=O)O)C(=O)O)CC1,0,0,0,0,0,0
Cc1ccc(NC(=O)CCN2C(=O)c3ccccc3Sc3ncccc32)c(Cl)c1,18µM,-,-,-,-,18µM
CCC(=O)Oc1ccc(C2Nc3ccccc3-c3nnc(SC)nc3O2)cc1 (configuration not stated),0,-,0,0,-,0
O=C(Nc1nnc(-c2ccco2)o1)c1ccc2ccccc2c1,20.6µM,0,?,0,0,?
CCOc1ccc(C(=O)Nc2ccc(-c3cc4ccccc4oc3=O)c(C)c2)cc1[N+](=O)[O-],12µM,0,0,0,0,13µM
Cc1ccc(NCC(=O)Nc2ccc(F)c(Cl)c2)cc1S(=O)(=O)N1CCOCC1,20.6µM,0,0,?,0,?
c1ccc2c(-c3cnc4cccnn34)cncc2c1,0,0,0,0,0,?
CCOC(=O)c1cnc2c(cnn2C)c1NCCC(O)C(F)(F)F (configuration not stated),0,0,0,6.5µM,0,?
O=C1C2C3c4ccccc4C(c4ccccc43)C2C(=O)N1c1cccnc1 (configuration not stated),0,0,0,?,0,0
Cc1ccc(-n2c(SCC(=O)Nc3cc(S(=O)(=O)N4CCOCC4)ccc3Cl)nc3ccccc3c2=O)cc1,0,0,0,0,0,0
CSc1ccc(CC2C(=O)Nc3ccccc32)cc1 (configuration not stated),21µM,-,-,-,-,?
O=c1[nH]c(CSc2nc3ccccc3s2)nc2ccccc12,0,0,0,0,0,0
CC1(C)CC(=O)C2=C(C1)Oc1nc3ccccc3cc1C2C(C#N)C#N (configuration not stated),4.1µM,23µM,21µM,?,18µM,2.9µM
CCCCc1nn2c(=O)cc(COC(=O)c3cccc(OC)c3)nc2s1,0,-,0,?,-,?
CCOC(=O)c1cc(CC)sc1NC(=O)COc1ccccc1C,0,-,0,0,-,0
SMILES,DT40 TDP1 no CPT,HT1080 IDH1KD tx,KB-3-1 tox,KB-V1 cytotox,HT1080NT lethal,DT40 TDP1 CPT
COc1cccc(CC(=O)Nc2ccc3nc(Nc4cccc(C(F)(F)F)c4)cc(C)c3c2)c1,18.4µM,-,0,0,-,?
C=CCN(c1ccccc1)S(=O)(=O)c1cccc(C(=O)NNC(=O)c2ccncc2)c1,?,0,0,0,0,0
CC(=O)Nc1ccc(S(=O)(=O)NCCS(=O)(=O)N2CCN(c3ccccc3)CC2)cc1,0,0,0,0,0,?
O=C(Nc1cccc(-c2cccc(Cl)c2)c1)C1CCN(Cc2ccccn2)CC1,26µM,?,?,0,?,?
CC(C)NC(=O)N1CCC2(CC1)CCN(S(=O)(=O)c1ccccc1)CC2,0,-,-,-,-,0
O=C1CCCC2=C1C(c1ccc(O)c(Br)c1)C1=C(CCCC1=O)N2c1ccccc1,23.1µM,0,0,0,0,?
CCOC(=O)c1cc2c(=O)n3ccccc3nc2n(CC2CCCO2)c1=NC(C)=O (configuration not stated),0,0,0,?,0,0
CS(=O)c1ccccc1-c1nc(-c2cc(C(F)(F)F)cc(C(F)(F)F)c2)no1 (configuration not stated),13µM,0,?,?,0,10.3µM
CCOC(=O)C1=C(COC(=O)COc2ccc(OCC)cc2)NC(=O)NC1C (configuration not stated),0,0,0,0,0,0
CC(C)CCNC(=O)c1ccc2c(c1)NC(=O)C(C(C)C)N2 (configuration not stated),0,-,0,0,-,0
COc1ccc(-n2nc3c(c2NC(=O)CCl)CSC3)cc1,2.3µM,7.3µM,23µM,?,21µM,2.6µM
CCOC(=O)c1ccc(NC(=O)C2CCCN(S(=O)(=O)c3ccc(F)cc3)C2)cc1 (configuration not stated),23µM,?,0,?,?,?
COc1ccc(-c2cc(C(=O)OCC(=O)c3cccc(OC)c3)c3cccc(Cl)c3n2)cc1,0,-,0,0,-,0
CC(C)COC(=O)Nc1nnc(Cc2ccccc2)s1,9.2µM,?,0,0,?,?
CC(C)[C@H](N)c1nnc(SCC(=O)c2ccc(Cl)cc2)o1,13µM,0,0,0,0,12µM
O=c1c(-c2ccc(F)c(F)c2)nc2cncnc2n1Cc1ccc(F)cc1,16.4µM,-,-,-,-,14.6µM
CCOC(=O)c1sc(NC(=O)COc2ccccc2Cl)c(C(=O)OCC)c1C,?,-,0,0,-,0
Cc1ccc(-n2[nH]c(C)c(C=Nc3ccc(C)cn3)c2=O)cc1,16µM,0,?,?,7.9µM,9.2µM
Cc1ccc(NC(=O)c2cccc3c(=O)c4c([nH]c23)CCCC4)c(C)c1,?,-,?,0,-,?
CCOC(=O)c1cc(CC)sc1NC(=O)COC(=O)c1cc[n+]([O-])cc1,0,0,?,0,0,0
CCOc1cccc(-c2nnc3sc(COc4ccc(C)cc4)nn23)c1,0,0,0,0,0,0
CCC(C)(C)NC(=O)C(C(C)C)N(CC1CCCO1)C(=O)CNS(=O)(=O)c1ccccc1 (configuration not stated),0,0,0,0,0,0
Cc1c(Cl)cccc1NC(=O)CN1C(=O)COc2ccc(S(=O)(=O)N3CCOCC3)cc21,0,-,-,-,-,0
CCOC(=O)c1ccc(NC(=O)CN2C(=O)c3cccnc3Oc3ccc(Cl)cc32)cc1,20.6µM,-,0,0,-,?
CCN(CC(=O)Nc1ccc(NC(C)=O)cc1)C(=O)COc1ccc(C(=O)c2ccccc2)cc1,0,0,0,?,0,0
